Test results as given in PubChem BioAssay (NCI).
Several values for one entry are separate records, joined by “and”; a condition that tells them apart may be missing. Equal entries are not always repeated. This is part of a sample that, as a whole, favours compounds with a hit. Of some 83,000 tested, about 20% had one in any assay.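 Single-dose data. Exposure time 48 hours. Values below 10 considered active.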 Unmarked numbers belong to inactive results. Activity calls are given as the source filed them.

system: HOP-92 NSCLC; assay: NCI-60 one-dose screen, 48 h (100 = growth as untreated, 0 = no growth, -100 = all killed); settings: 0.01 µM
Method: Growth inhibition of the HOP-92 human Non-Small Cell Lung tumor cell line is measured as a screen for anti-cancer activity. Cells are grown in 96 well plates and exposed to the test compound for 48 hours. Compounds are tested at a single concentration, which is 10^-5 M for most compounds. The reported endpoint is percent growth (GI% or GIPRCNT), where numbers from 0 - 100% represent growth inhibition, and numbers from -100% - 0 represent cell death. For example, a value of 40 represents 60% growth inhibition. A value of 0 means no net growth occurred over the course of the experiment. A value of -40 indicates 40% of cells at the beginning of the experiment died by the end of the experiment. A value of -100 means all cells are dead at the end of the experiment.
NCI-60 Human Tumor Cell Lines Screen was performed using the standard one-dose NCI protocol, which is described in more detail at https://dtp.cancer.gov/discovery_development/nci-60/default.htm.
Compounds with GIPRCNT values below 10 were considered active. Activity score was based on GIPRCNT using the following formula: […]
Score is 0 for GIPRCNT values of 100 or above, 50 for GIPRCNT values of 0, and 100 for GIPRCNT values of -100.

Row | SMILES | growth [%]
1 | CC(=O)O[C@H]1C(=O)[C@@]2(C)[C@H]([C@H](OC(=O)c3ccccc3)[C@]3(O)C[C@H](OC(=O)[C@H](O)[C@@H](NC(=O)c4ccccc4)c4ccccc4)C(C)=C1C3(C)C)[C@]1(OC(C)=O)CO[C@@H]1C[C@@H]2O | 53.2

same assay, conditions: 2.5 µM

Row | SMILES | growth [%]
2 | CC(=O)O[C@H]1C(=O)[C@@]2(C)[C@H]([C@H](OC(=O)c3ccccc3)[C@]3(O)C[C@H](OC(=O)[C@H](O)[C@@H](NC(=O)c4ccccc4)c4ccccc4)C(C)=C1C3(C)C)[C@]1(OC(C)=O)CO[C@@H]1C[C@@H]2O | 32.9

same assay, conditions: 5 µM

Row | SMILES | growth [%]
3 | CC(=O)O[C@H]1C(=O)[C@@]2(C)[C@H]([C@H](OC(=O)c3ccccc3)[C@]3(O)C[C@H](OC(=O)[C@H](O)[C@@H](NC(=O)c4ccccc4)c4ccccc4)C(C)=C1C3(C)C)[C@]1(OC(C)=O)CO[C@@H]1C[C@@H]2O | 42.7

same assay, conditions: 10 µM

Row | SMILES | growth
4 | COc1ccc(C(C#N)=C2C=CC(=NO)C=C2)cc1 | 137%
5 | CN(C)CCNc1cccc2sc3ccc(O)cc3c(=O)c12 | 31.9%
6 | O=C1C(Cl)=C(Cl)C(Cl)(Cl)C(Cl)C1(Cl)Cl (centres undefined) | 104%
7 | O=C(NC(=S)Nc1ccccn1)c1ccccc1 | 79.5%
8 | CN(C)c1ccc(/C=C/c2ccnc3ccccc23)cc1N | -3.62% (active)
9 | O=C1C=CC(=O)N1c1ccc(N2C(=O)C=CC2=O)cc1 | 123%
10 | O=[N+]([O-])c1cc(S(=O)(=O)Nc2ccccc2)ccc1Cl | 90%
11 | Cn1c2nc3ccccc3c-2nc2ccccc21 | 77.6% and 79.1%
12 | CC(=O)O[C@H]1C(=O)[C@@]2(C)[C@H]([C@H](OC(=O)c3ccccc3)[C@]3(O)C[C@H](OC(=O)[C@H](O)[C@@H](NC(=O)c4ccccc4)c4ccccc4)C(C)=C1C3(C)C)[C@]1(OC(C)=O)CO[C@@H]1C[C@@H]2O | 37.4%
13 | O=S(=O)(c1cc(Cl)ccc1O)c1cc(Cl)ccc1O | 6.03% (active)
14 | COc1ccc(N)c2c1C(=O)c1ccccc1C2=O | 84.1%
15 | Nc1nc(N)c2cc(Sc3ccc4ccccc4c3)ccc2n1 | 30.3%
16 | CCOC(=O)[C@]1(Br)CC[C@@]1(Br)C(=O)OCC | 109%
17 | Cc1c(-c2ccccc2)[nH]c2ccccc12 | 71.8%
18 | ClCCn1c(CCl)nc2ccc(Cl)cc21 | -57.2% (active)
19 | CC1CCC2(C(=O)O)CCC3(C)C(=CCC4C5(C)CC(O)C(O)C(C)(CO)C5C(O)CC43C)C2C1C (centres undefined) | 79%
20 | CCC(=O)Oc1ccc(/C=N/NC(N)=S)nc1 | 68.5%
21 | NCc1c(O)ccc2ccccc12 | 73%

Row | SMILES | growth
22 | O=C(CNS(=O)(=O)Cc1ccccc1)NNc1ccccc1 | 101%
23 | Cc1cc(Cl)ccc1NC(=O)/C(Cl)=C1/Sc2ccccc2NC1=O | 70.5%
24 | S=P(N1CC1)(N1CC1)N1CC1 | 99.9%
25 | O=c1[nH]cc(/C=N\Nc2ccccc2)c(=O)[nH]1 | 96.7%
26 | Cc1cc(O)c2c(c1O)C(=O)C13C(=C2O)C(=O)C2C(O)C1C1C(O)C3C(=O)C3=C(O)c4c(O)cc(C)c(O)c4C(=O)C321 (centres undefined) | -18.2% (active)
27 | COc1ccc2oc(-c3ccc(Cl)cc3)c(N3CCN(C)CC3)c2c1 | -17.1% (active)
28 | N#CC(=C1C=CC(=NO)C=C1)c1ccccc1 | -7.52% (active)
29 | Cc1cc(N=C2C=CC(=[N+](C)C)C=C2)c(N)cc1N | 97.3%
30 | CCC(C)(c1ccc(O)c(C)c1)c1ccc(O)c(C)c1 | 82.4%
31 | N#C/C(=C/N1C(=O)/C(=C/c2ccc([N+](=O)[O-])cc2)SC1=S)c1nc2ccccc2s1 | 66.8%
32 | O=C(O)c1ccccc1.[Ag] | 107%
33 | O=C1c2cccc3cc([N+](=O)[O-])cc(c23)C(=O)N1CCN1CCCC1 | 0.989% (active)
34 | COc1cccc(C(c2cc3c(cc2O)OCO3)N2CCOCC2)c1OC (centres undefined) | 99.6%
35 | Cn1ncc2cc3c(Nc4ccc(Cl)cc4)cccc3nc21 | 77%
36 | C=C1N(C)c2ccc(Cl)cc2C1(C)C | 48.1%
37 | CN(CC(=O)O)c1ccc(/C=C/c2ccnc3ccccc23)cc1 | 46.2%
38 | O=Nc1ccc(Nc2ccccc2)cc1 | 26%

same assay, conditions: 100 µM

Row | SMILES | growth [%]
39 | S=P(N1CC1)(N1CC1)N1CC1 | 36.1
